Test results published in PubChem BioAssay (NCATS).
Several values for one entry are separate records, joined by “and”; a condition that tells them apart may be missing. Identical values can stand only once. Records with an inconclusive call do not appear. Activity calls are given as the source filed them. Calls come from the whole dose curve; as a rule, active = well fitted curve in the direction sought with a large enough effect; inconclusive = small, poorly fitted or top-dose-only effect, or another doubt; inactive = no such curve, though single readings can be large; an effect the other way counts as inactive or inconclusive.

Assays:
[1] = Quantitative highthroughput screen to assess conditional lethalithy of NOMO1 cells grown in RPMI1640 with untreated serum (RPMI+s) (AID 1963876); note: nearly all actives have a fitted effect of over 35% in size;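 for viability: 100% = DMSO wells and 0% = empty wells without cells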
Summary of the method: (§1)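 Each medium arm—HPLM with 10% dialyzed FBS, or RPMI1640 with 5 mM glucose and 10% untreated or dialyzed FBS—was screened against an 11-point, 3-fold compound titration for 48 h at 37 °C, with CellTiter-Glo luminescence as endpoint.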

[2] = Quantitative highthroughput screen to assess conditional lethalithy of NOMO1 cells grown in RPMI1640 with dialyzed fetal bovine serum (RPMI+ds) (AID 1963877); note: nearly all actives have a fitted effect of over 30% in size;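 for viability: series mostly up to about 46 µM; 100% = DMSO control wells and 0% = empty wells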
Summary of the method: as §1

[3] = Quantitative highthroughput screen to assess conditional lethalithy of NOMO1 cells grown in Human Plasma-Like Medium with dialyzed fetal bovine serum (HPLM+ds) (AID 1963878); note: nearly all actives have a fitted effect of over 35% in size;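 for viability: 100% = DMSO wells and 0% = empty wells on each plate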
Summary of the method: as §1

[4] = Quantitative highthroughput screen to assess conditional lethalithy of P12 Ichikawa cells grown in Human Plasma-Like Medium with dialyzed fetal bovine serum (HPLM+ds) (AID 1963879); conditions: Potency: viability; note: nearly all actives have a fitted effect of over 35% in size; for viability: series mostly up to about 46 µM
Summary of the method: as §1

[5] = Quantitative highthroughput screen to assess conditional lethalithy of P12 Ichikawa cells grown in RPMI1640 with dialyzed fetal bovine serum (RPMI+ds) (AID 1963880); conditions: Potency: P12-Ichikawa viability; note: nearly all actives have a fitted effect of over 35% in size;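 for viability: 100% = DMSO wells and 0% = empty wells on each plate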
Summary of the method: as §1

[6] = Quantitative highthroughput screen to assess conditional lethalithy of P12 Ichikawa cells grown in RPMI1640 with untreated serum (RPMI+s) (AID 1963881); conditions: Potency: viability; note: nearly all actives have a fitted effect of over 35% in size;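 for viability: series mostly up to about 46 µM; 100% = DMSO wells and 0% = empty wells without cells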
Summary of the method: as §1

[7] = Quantitative highthroughput screen to assess conditional lethalithy of SEM cells grown in Human Plasma-Like Medium with dialyzed fetal bovine serum (HPLM+ds) (AID 1963882); note: nearly all actives have a fitted effect of over 35% in size; for viability: series mostly up to about 46 µM
Summary of the method: as §1

[8] = Quantitative highthroughput screen to assess conditional lethalithy of SEM cells grown in RPMI1640 with unreated serum (RPMI+s) (AID 1963883); note: nearly all actives have a fitted effect of over 35% in size;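 for viability: 100% = DMSO wells and 0% = empty wells without cells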
Summary of the method: as §1

[9] = Quantitative highthroughput screen to assess conditional lethalithy of SEM cells grown in RPMI1640 with dialyzed fetal bovine serum (RPMI+ds) (AID 1963884); note: nearly all actives have a fitted effect of over 35% in size;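 for viability: series mostly up to about 46 µM; 100% = DMSO control wells and 0% = empty wells without cells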
Summary of the method: as §1

[10] = Cellular viability qHTS for adrenocortical cancer (ACC) cell line SW-13 (AID 1963989); conditions: SW-13 ACC cells viability, CellTiter-Glo, 48 h; activity (max response): hits give low values; note: nearly all actives have a fitted effect of over 65% in size;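 for activity (max response): cells grown in serum-free medium with ITS supplement; % is set by controls: 0 for no effect and ±100 for the full control effect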
Summary of the method: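 Viability was read as CellTiter-Glo luminescence after 48 h compound treatment (up to 46 uM final) of SW-13 cells grown serum-free; titration curves were fit with a four-parameter logistic model to give IC50 and efficacy.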

[11] = Cellular viability qHTS for adrenocortical cancer (ACC) cell line NCI-H295R (AID 1963990); note: nearly all actives have a fitted effect of over 60% in size
Summary of the method: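 CellTiter-Glo ATP luminescence, read 48 h after compound addition, measured viability of NCI-H295R adrenocortical cells grown serum-free with ITS. Final concentrations spanned up to 46 uM. Data normalized to DMSO and doxorubicin, fitted for IC50 and maximal response.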
Potency is the fitted concentration of half-maximal effect.

COc1cc2nc(-c3ccc(N4CCN(C)CC4)cc3)nc(NCCN3CCOCC3)c2cc1OC
active: Potency [1] 1.66 µM | Potency [2] 0.743 µM | Potency [3] 0.526 µM | Potency [4] 5.26 µM | Potency [5] 2.64 µM | Potency [6] 2.96 µM | Potency [7] 0.166 µM | Potency [8] 0.469 µM | Potency [9] 0.372 µM | Potency [10] 17.8 µM | Potency [11] 3.55 µM

Oc1ccc(C2CNCCc3c2cc(O)c(O)c3Cl)cc1 (stereo not given)
inactive: Potency [1] | Potency [2] | Potency [3] | Potency [4] | Potency [5] | Potency [6] | Potency [7] | Potency [8] | Potency [9] | activity (max response) [10] 2.44% and 14.8% | Potency [11]

CC1=C(CO)C(=O)O[C@@H]([C@@H](C)[C@H]2CC[C@H]3[C@@H]4C[C@H]5O[C@]56[C@@H](O)C=CC(=O)[C@]6(C)[C@@H]4CC[C@]23C)C1
active: Potency [1] 0.372 µM | Potency [2] 0.469 µM | Potency [3] 0.296 µM | Potency [4] 0.296 µM | Potency [5] 0.264 µM | Potency [6] 0.235 µM | Potency [7] 0.235 µM | Potency [8] 0.235 µM | Potency [9] 0.264 µM

O=c1c(O)c(-c2cc(O)c(O)c(O)c2)oc2cc(O)cc(O)c12
inactive: Potency [1] | Potency [2] | Potency [3] | Potency [4] | Potency [5] | Potency [6] | Potency [7] | Potency [8] | Potency [9] | activity (max response) [10] -0.163%

CCN(CC)CCn1c(=O)c(Cc2ccc(OC)cc2)nc2ccccc21
inactive: Potency [1] | Potency [2] | Potency [3] | Potency [4] | Potency [5] | Potency [6] | Potency [7] | Potency [8] | Potency [9] | activity (max response) [10] -3.48% | Potency [11]

O=C(O)[C@H](CC(=O)N1C[C@@H]2CCCC[C@H]2C1)Cc1ccccc1
inactive: Potency [1] | Potency [2] | Potency [3] | Potency [4] | Potency [5] | Potency [6] | Potency [7] | Potency [8] | Potency [9]

O=C(Nc1c(Cl)cncc1Cl)c1ccc(OC(F)F)c(OCC2CC2)c1
inactive: Potency [1] | Potency [2] | Potency [3] | Potency [4] | Potency [5] | Potency [6] | Potency [7] | Potency [8] | Potency [9] | activity (max response) [10] 5.46% | Potency [11]

Cc1nc(NC(=O)N2CCC[C@@H]2C(N)=O)sc1-c1csc(C(C)(C)C)n1
active: Potency [1] 2.35 µM | Potency [2] 1.66 µM | Potency [3] 1.48 µM | Potency [4] 1.66 µM | Potency [5] 2.35 µM | Potency [6] 1.66 µM | Potency [7] 1.05 µM | Potency [8] 0.743 µM | Potency [9] 1.05 µM

COCCCOc1ccnc(CS(=O)c2nc3ccccc3[nH]2)c1C (stereo not given)
inactive: Potency [1] | Potency [2] | Potency [3] | Potency [4] | Potency [5] | Potency [6] | Potency [7] | Potency [8] | Potency [9] | activity (max response) [10] 10.6% and -5.29% | Potency [11]

O=c1ccn([C@@H]2O[C@H](CO)[C@H](O)[C@@H]2F)c(=O)[nH]1
inactive: Potency [1] | Potency [2] | Potency [3] | Potency [4] | Potency [5] | Potency [6] | Potency [7] | Potency [8] | Potency [9] | activity (max response) [10] -7.29% | Potency [11]

Nc1ccc(S(=O)(=O)Nc2ccnn2-c2ccccc2)cc1
inactive: Potency [1] | Potency [2] | Potency [3] | Potency [4] | Potency [5] | Potency [6] | Potency [7] | Potency [8] | Potency [9] | activity (max response) [10] 3.92% | Potency [11]

COc1ccc2c3c1OC1C[C@@H](O)C=C[C@@]31CCN(C)C2 (stereo not given in full)
inactive: Potency [1] | Potency [2] | Potency [3] | Potency [4] | Potency [5] | Potency [6] | Potency [7] | Potency [8] | Potency [9]

CCCc1nc(C(C)(C)O)c(C(=O)O)n1Cc1ccc(-c2ccccc2-c2nn[nH]n2)cc1
inactive: Potency [1] | Potency [2] | Potency [3] | Potency [4] | Potency [5] | Potency [6] | Potency [7] | Potency [8] | Potency [9] | activity (max response) [10] 8.92% | Potency [11]

C=C1CCC2[C@](C)(CO)C(O)CC[C@]2(C)C1CC=C1C(=O)OCC1O (stereo not given in full)
inactive: Potency [1] | Potency [2] | Potency [3] | Potency [4] | Potency [5] | Potency [6] | Potency [9]
active: Potency [8] 0.034 µM

COc1cccc(Nc2c(C(N)=O)cnc3c(C)cc(S(=O)(=O)c4cccc(C(=O)N(C)C)c4)cc23)c1
inactive: Potency [1] | Potency [2] | Potency [3] | Potency [4] | Potency [5] | Potency [6] | Potency [7] | Potency [8] | Potency [9] | Potency [11]

O=C1CCc2cc(OCCCCc3nnnn3C3CCCCC3)ccc2N1
inactive: Potency [1] | Potency [2] | Potency [3] | Potency [4] | Potency [5] | Potency [6] | Potency [7] | Potency [8] | Potency [9] | Potency [11]

O=C(C=Cc1ccc(CN(CCO)CCc2c[nH]c3ccccc23)cc1)NO
active: Potency [1] 0.59 µM | Potency [2] 0.743 µM | Potency [3] 0.59 µM | Potency [4] 0.418 µM | Potency [5] 0.418 µM | Potency [6] 0.332 µM | Potency [8] 0.264 µM | Potency [9] 0.296 µM
